The supplement of paper PMC11417369
Whole data set: some 25,000 sequences, median “ln(normalized median fluorescence intensity)” near 9.7, cut for the highest 2% near 11. The full list was thinned out, with the highest values kept by preference.

Tested on: PfAP2-HC AP2 domain (GST-tagged)
Assay: gcPBM binding intensity (ln(normalized median fluorescence intensity)); higher = stronger DNA binding
How it was run: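 Binding of GST-tagged P. falciparum DNA-binding domains, expressed in E. coli and used at about 25 μg on average, was carried out for 1 h in 1× PBS containing 1% milk, 0.2 mg/ml BSA, 0.5% salmon testes DNA and 0.03% Triton X-100. The target was an Agilent 4 × 180k array of primer-extended double-stranded 36-bp intergenic genomic probes plus negative controls, read with Alexa488 anti-GST antibody at 488 nm. Binding intensity is the highest Masliner-normalised natural-log median intensity across replicate spots of either probe orientation.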

| Sequence | gcPBM binding intensity (ln) |
| --- | --- |
| ATGTTACACAGACACACACACATAAAAAAACAAAAA [CACACA_site7516] | 10.4 |
| AATACTTACCAAAATACACACACACCCAAAATATAT [CACACA_site8559] | 10.3 |
| AAATTATAATATAATACACACATAAAAAAAAAAAAA [CACACA_site7] | 9.79 |
| TTCACTAATAAATACGCACACATATACAGATATATA [CACACA_site4887] | 9.94 |
| AAAATTAAAACCTACACACACATTTAAAAAAAAAAA [CACACA_site3068] | 10.1 |
| TGTTAATTAAAACATCATTAATATTATTAAAAATAC [XGTACX_negctrl_site509] | 9.36 |
| ACAAAATAAAAACACACACACAAACACAAAAAAATA [CACACA_site3390] | 11.4 |
| CACAACATATATATATATATATATATATATATGTGT [CACACA_negctrl_site28] | 9.39 |
| AAAATACACCAACACACACACATATATATATATATT [CACACA_site4149] | 10.3 |
| TATATATATTTATGCACACAAAATATATTATATAAT [CACACA_site5955] | 9.67 |
| TATATATATATACCAACACACATACATATATATATA [CACACA_site8530] | 9.99 |
| TTTTTTATTATTATGTGTACGAATATGTGCATATAA [XGTACX_site1364] | 9.65 |
| ATGGTACATACATACACACACACAAAAAAAAAAAAA [CACACA_site1578] | 11.3 |
| AAAAATTAAATAAATTTACACACTAATAATTACATA [CACACA_site8260] | 9.63 |
| ATGTTTTATATTTTTTTTTTGTTTGCTTGTTTCCTC [CACACA_negctrl_site870] | 9.57 |
| AACTTTGGCAAACACACACACACACCCACACCCACA [CACACA_site588] | 10.5 |
| AATATAATATATATTAGTACATATATATATATATAT [XGTACX_site870] | 9.58 |
| TTTTTAGAAAGACATGCATGTAATAAAAATAAATAA [TGCATGCA_site685] | 9.82 |
| AACACCCAAAAACACACACACATACATACATACATA [CACACA_site4411] | 10.3 |
| CTAAAATACGGACACACACACACATATATATATATA [CACACA_site6138] | 11.4 |
| AAAAATTTGGCATACACACACACACCGACACAGACA [CACACA_site4489] | 10.5 |
| TATATATATGGACACACACACATATAAATAAATAAA [CACACA_site4406] | 10.7 |

| Sequence | gcPBM binding intensity (ln) |
| --- | --- |
| CAAAAGGATATGCACACACACACACGGATATTTATA [CACACA_site7099] | 11.4 |
| AAGAAAATTAACCCATGTACTTATGTAGATAGCAAG [XGTACX_site1049] | 9.87 |
| CACAAAAATAGACACACACACATATAAATAAATATA [CACACA_site6598] | 10.4 |
| TGCATATACTCAAGCACACATATATATATATATATA [CACACA_site4733] | 9.71 |
| ATGATGTGCTTTAAAAGTACTTAAGTTATATTCTTT [XGTACX_site7127] | 9.7 |
| TTTTTATAATGATACATATATTATTTTATTCTTAAT [CACACA_negctrl_site124] | 9.54 |
| AGCTCTATATTTTACACATGCGATTTGGATATATAT [TGCATGCA_site105] | 9.84 |
| AGATACAAGCACTATAGTACACATACTAAAAATATA [XGTACX_site5849] | 9.73 |
| CATACACAGAAACACACACACATATATACATATATA [CACACA_site1094] | 10.4 |
| ACAAGAGAAAAAAATACACACAAGATAAAAATGTAT [CACACA_site607] | 9.95 |
| TAATAATACCCAAGCACACACACACCCATATATATA [CACACA_site4831] | 10.6 |
| TATATATATATATATACACACACACTAATAAAAAAA [CACACA_site8426] | 11 |
| GATAACATAATATGTTGTACATAAAAATTTTTATCA [XGTACX_site1969] | 9.62 |
| TATATACACAAACACACACACACATACACCCACATA [CACACA_site8504] | 10.8 |
| TTATACTGTATAGTCGCACACAAAAATATAAAATAT [CACACA_site3869] | 9.98 |
| AATATATAGCTAAAAACACACAAATATATACACATA [CACACA_site9203] | 9.97 |
| TTATGGTATAAAAAAATACACACTTATATATATTCT [CACACA_site488] | 9.72 |
| TTTTTTTTTTGATGTTGTACATATATACTATATAAT [XGTACX_site1332] | 9.65 |
| CGCGCACCCAGACACACACACACACCGATATATATA [CACACA_site8687] | 10.9 |
| AGTATACGCAAACACACACACACAAAAAAAAAAAAA [CACACA_site426] | 11.2 |
| TTGTAGGTAAATATGTGTACGCATTATTATTCTTAA [XGTACX_site216] | 9.58 |
| ATTAGTATTAGATGATGTACATTTATATTGAAATAT [XGTACX_site8537] | 9.63 |

| Sequence | gcPBM binding intensity (ln) |
| --- | --- |
| TGGGATAGATCATTTACACACACAAAAAAAAAAAAA [CACACA_site2140] | 9.89 |
| CAGATAGACTTATATGCATGCATTCACCTGCCAACA [TGCATGCA_site158] | 9.66 |
| GAAATAGAGAGACACACACACATATATTTATGTATT [CACACA_site7794] | 10.4 |
| AAAAAAAAAAAAAAAACACACATACACCCAGACACA [CACACA_site5807] | 11.3 |
| TATATGCTATAATATACACACATACCTATATTTATA [CACACA_site6383] | 9.94 |
| ATAAAAATTGATTATACACACGCGCACCCACAACAA [CACACA_site3536] | 10.3 |
| AAATAAATACTAGGCACACACACATATATATATATA [CACACA_site2079] | 11 |
| TAGATACAGAAACACACACACACATACATATATACA [CACACA_site3437] | 10.6 |
| CATACATACGGACACACACACATATATATATATATA [CACACA_site5598] | 10.4 |
| TATATATATATAATATGTACATATATATATTCTTAA [XGTACX_site6154] | 9.49 |
| CTTACCAAAAAACACACACACACAAAATATATAAAT [CACACA_site1870] | 11.2 |
| TCCTTATTTATATAATGTACTTTTTTTTTTCATTTT [XGTACX_site4275] | 9.64 |
| ATATATATTTATTTATGTACGAATAAATTTACGAAT [XGTACX_site5190] | 9.51 |
| ATATATATAAAACACACACACAAAAAAAATAAAGAC [CACACA_site117] | 11.2 |
| TATACATACCCACCCACACACAAAAAAAAAAAAAAA [CACACA_site4632] | 10.2 |
| TTGGCATACAGACACACACACACACGCCCACATATA [CACACA_site6425] | 10.7 |
| TATAGATACAGATACACACACACACCGACATATATA [CACACA_site5832] | 10.7 |
| CCCTTTTTTTTTTAATGTACATATAATTATATATTT [XGTACX_site8568] | 9.88 |
| TGTTTCTAAGAATTTACACACAAAATATTTCTACAT [CACACA_site7846] | 9.9 |
| TACTTACCAAAATACACACACACACTAGATATATAA [CACACA_site5096] | 11.3 |
| AACATACATAAACACACACACACACCCACACCCACA [CACACA_site8058] | 10.8 |
| GTATAATTGGAAATTACACACCTTAGAATGTAACAT [CACACA_site4059] | 9.68 |

| Sequence | gcPBM binding intensity (ln) |
| --- | --- |
| TTTCCAAATTGTTGACGGACACTCACGAATAGTTAT [XGTACX_site5720] | 9.63 |
| AAAAAAAAAAAACATACACACAAATATATACATACA [CACACA_site4011] | 10.2 |
| ATAAATAAAAAACACACACACACACCCAAAAAAAAA [CACACA_site2624] | 10.7 |
| TATAAACACCCATATAAACACACATATAAACCAACA [CACACA_site8790] | 10 |
| AAATATAAACGGCACACACACAAAAAAAGAAAAAAA [CACACA_site649] | 11 |
| TATATAAATATACATTGTACTCAACATTTTCATTAA [XGTACX_site3690] | 9.62 |
| GTACCTATTTCATACACACACACACGCAAACAAACA [CACACA_site6590] | 11.1 |
| ATGCACTCATTGTGCACACGCATATTACGAAAAGAA [CACACA_site2638] | 9.86 |
| TAAAAAGGAAAACACACACACACATATATATATATA [CACACA_site3588] | 11.4 |
| AAAAAAAATAAACACACACACATACCCATAAATATA [CACACA_site5980] | 10.4 |
| AAAACTATAAAAATTTTACACACTGTTTTTAAATAA [CACACA_site3667] | 9.57 |
| TATATTATTCATTAAGCACACATTATTTTTATAATA [CACACA_site6056] | 9.69 |
| CAATATATTTGATTTACACACTTACAATGTATTTAA [CACACA_site5632] | 9.79 |
| TAAACATACATATACACACACACACCCACACCCACA [CACACA_site492] | 11.6 |
| TATATATATTTATACACACACATATATTTATATATT [CACACA_site484] | 9.97 |
| AATACATACGGACACACACACACATATATATATATA [CACACA_site5884] | 11.6 |
| ATACACAAAATTATTAAATCAATAAATATATGGTTT [CACACA_negctrl_site353] | 9.57 |
| ATTCTTTTAAACAGTACACACACACCGATATATATA [CACACA_site8213] | 10.7 |
| CATATACAGAAACACACACACACATAAATAAATATA [CACACA_site1343] | 11 |
| ACGGACTTAAAATACACACACACCAAAAAAAAAAAA [CACACA_site7304] | 10.2 |
| CACACCCACCAACACACACACAAAAAAAAAAAGAAA [CACACA_site500] | 10.4 |
| TAAGAAAAATATATATGTACACATATATATATATAT [XGTACX_site8542] | 9.61 |
